Screens (PubChem)
In the library only some 1.5% were active in any assay of this set; here they are far more common.
CCHF vOTU inh-1: blocks the CCHF virus ovarian tumor domain protease; CCHFV vOTU protease, Pep-AMC fluorescence; inhibition, % at 11.5 µM; 370,000 compounds, 0.55% hits; also: 0% = vehicle wells with enzyme and 100% = no enzyme wells
TcdB inh: TcdB glycohydrolase inhibition; TcdB glycohydrolase enzymatic assay, plate reader; AID 652162; 350,000 compounds, 0.24% hits; P18177; inhibition, % at 9.99 µM; in the data active = inhibition above about 10%
VHR inh abs: blocks human VHR1 dual specificity phosphatase | P51452 | 290,000 compounds, 0.52% hits | inhibition, % at 13.3 µM | recombinant VHR phosphatase, pNPP absorbance; in the data active = inhibition above about 50%
Target sequence (P51452 whole entry, looked up): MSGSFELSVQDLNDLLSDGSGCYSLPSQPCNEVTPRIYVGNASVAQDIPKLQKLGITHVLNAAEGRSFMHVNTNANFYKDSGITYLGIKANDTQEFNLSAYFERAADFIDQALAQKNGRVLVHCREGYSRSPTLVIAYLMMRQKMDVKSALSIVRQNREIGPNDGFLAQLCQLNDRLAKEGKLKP
BH1578 lux ind: induces V. cholerae light production without autoinducers; activation, % at 18.7 µM; AID 588436; 350,000 compounds, 0.16% hits; V. cholerae BH1578 lux reporter, luminescence, 6 h; in the data active = activation mostly above about 9.7%, no sharp cut-off
SSB-PriA inh: K. pneumoniae PriA-SSBct interaction inhibition | AlphaScreen SSBct-PriA binding, biotinylated peptide | inhibition, % at 33 µM | 430,000 compounds, 0.6% hits; in the data active = inhibition mostly above about 37%, no sharp cut-off; inactive = mostly below about 20%;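 also: plate controls were negative control peptide for no effect and reference peptide for full effect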
PrPC surface inh: cell surface PrPC inhibition, primary TR-FRET screen; P04156; TR-FRET read-out; inhibition, % at 13.8 µM; 370,000 compounds, 0.43% hits; AID 720596; in the data active = inhibition above about 24%; also: 0% = median of the test wells and 100% = reference compound wells
CCHF vOTU inh-2: confirmation of CCHF virus vOTU protease inhibitors. shares compounds with CCHF vOTU inh-1. inhibition, % at 11.5 µM. AID 686976. Recombinant CCHFV vOTU, Pep-AMC fluorescence. 1,900 compounds, 17% hits
* marks the source's active call; other numbers are inactive results. Rule as the data show it, unless noted: active = inhibition above about 30%; inactive = the rest.

How did CN(C)c1ccc(-c2[nH][nH]c(=O)c2NC(=O)c2ccccn2)cc1 do in these assays?
CCHF vOTU inh-1: 113*; TcdB inh: -1; PrPC surface inh: 1; CCHF vOTU inh-2: 2

What do the screens show for `CCOC(=O)C1=C(Cc2ccc(C)cc2)C(=O)c2ccccc2C1=O`?
CCHF vOTU inh-1: 96*; TcdB inh: 0; VHR inh abs: 12; PrPC surface inh: -3; CCHF vOTU inh-2: -9

How did CCN(CC)c1ccc(N=Cc2c(O)n(-c3ccccc3)c(=O)[nH]c2=O)cc1 do in these assays?
CCHF vOTU inh-1: 30*; TcdB inh: -2; VHR inh abs: -8; BH1578 lux ind: 0; SSB-PriA inh: 3; PrPC surface inh: -1; CCHF vOTU inh-2: -20

How did C#CCOc1ccc(/C=C2/C(=O)N(c3cccc(C(=O)O)c3)N=C2C)cc1OC do in these assays?
CCHF vOTU inh-1: 35*; TcdB inh: -1; VHR inh abs: 8; BH1578 lux ind: -1; SSB-PriA inh: 3; PrPC surface inh: -4; CCHF vOTU inh-2: -15

What do the screens show for `Cc1c(Cl)cccc1NC(=O)C(=O)NCC1CCN(c2nc3ccccc3s2)CC1`?
SSB-PriA inh: 4

Results for COC1=C(Nc2ccc(O)cc2)C(=O)c2ccccc2C1=O ?
CCHF vOTU inh-1: 40*; TcdB inh: -6; VHR inh abs: 4; BH1578 lux ind: -3; SSB-PriA inh: 46; PrPC surface inh: -26; CCHF vOTU inh-2: 5

What do the screens show for `O=C(O)c1cccc(Cn2c(Cl)c(/C=N/NC(=O)c3ccc(O)cc3)sc2=O)c1`?
CCHF vOTU inh-1: 31*; TcdB inh: -1; VHR inh abs: 20; BH1578 lux ind: -2; SSB-PriA inh: inactive; PrPC surface inh: -14; CCHF vOTU inh-2: -4

How did CS(=O)(=O)c1ccc(-c2nnc(SCC(=O)c3ccc(Cl)cc3)o2)cc1 do in these assays?
SSB-PriA inh: 2

Results for O=C(N/N=C/c1ccc(Sc2cccc3cccnc23)o1)c1ccncc1 ?
SSB-PriA inh: inactive

Results for C(=N\Nc1ncnc2sc3c(c12)CCC3)/c1ccncc1 ?
CCHF vOTU inh-1: 34*; VHR inh abs: 50*; BH1578 lux ind: -2; PrPC surface inh: 8; CCHF vOTU inh-2: -4

Results for O=C(NCC1CCN(C(=O)Nc2ccc(F)cc2)CC1)C(=O)Nc1ccc(OC(F)(F)F)cc1 ?
SSB-PriA inh: -4

Results for Cc1nc2ccc3nc(NC(=O)c4ccc(Cl)cc4Cl)sc3c2s1 ?
SSB-PriA inh: -20

How did COc1ccc(C=NN=C2C(=O)Nc3ccccc32)cc1O do in these assays?
SSB-PriA inh: -7

What do the screens show for `COc1ccc(NC(=S)Nc2ccc3nsnc3c2)cc1`?
CCHF vOTU inh-1: 118*; VHR inh abs: 13; BH1578 lux ind: 0; SSB-PriA inh: 17; PrPC surface inh: -2; CCHF vOTU inh-2: 100*

What do the screens show for `COc1ccc(S(=O)(=O)Nc2cc(Sc3ncn[nH]3)c(O)c3ccccc23)cc1`?
CCHF vOTU inh-1: 107*; VHR inh abs: 41; PrPC surface inh: 57*; CCHF vOTU inh-2: 99*

What do the screens show for `Cc1cc(C)c2sc(N(CCCN(C)C)C(=O)c3ccc(Br)s3)nc2c1`?
CCHF vOTU inh-1: 31*; TcdB inh: 0; VHR inh abs: 15; BH1578 lux ind: inactive; SSB-PriA inh: 2; PrPC surface inh: 10; CCHF vOTU inh-2: 4

How did COc1cccc(Nc2nc(C(N)C(C)C)cs2)n1 (centres undefined) do in these assays?
CCHF vOTU inh-1: 34*; TcdB inh: 0; BH1578 lux ind: inactive; PrPC surface inh: -9; CCHF vOTU inh-2: -6
